Bioassay records as filed in PubChem BioAssay.
This is a sample that favours compounds with a hit; in the whole collection about 5.6% have one here.
CtBP-E1A blk – blocks the CtBP interaction with E1A. AlphaScreen GST-E1A/His-CtBP binding, 1536-well; hits give low values. activity change, % (concentration not given with the values). 340,000 compounds, 0.49% hits; in the data active = activity change below about -65%; inconclusive = mostly about -30% to -63%
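AlphaScreen with 125 nM GST-E1A and 125 nM His-CtBP (5X stocks) in Tris pH 8.0, 300 mM NaCl, BSA, Tween 20, TCEP. Compounds preincubated 2 h at 37 deg C, then glutathione donor/nickel acceptor beads added for 1 h at 37 deg C in dark.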
RORgamma inh – inhibitors of mouse ROR gamma transcriptional activity; Drosophila S2 Gal4-RORgamma UAS-luciferase reporter, 20 h; Potency, µM (highest dose often 53.6 µM), for the others: top-dose activity change, negative = inhibition, usual class: inhibitors; 310,000 compounds, 5.4% hits; note: potency is the fitted concentration of half-maximal effect; nearly all actives have a fitted effect of over 60% in size
Target sequence (P51450 whole entry, looked up, the tested form may be a part): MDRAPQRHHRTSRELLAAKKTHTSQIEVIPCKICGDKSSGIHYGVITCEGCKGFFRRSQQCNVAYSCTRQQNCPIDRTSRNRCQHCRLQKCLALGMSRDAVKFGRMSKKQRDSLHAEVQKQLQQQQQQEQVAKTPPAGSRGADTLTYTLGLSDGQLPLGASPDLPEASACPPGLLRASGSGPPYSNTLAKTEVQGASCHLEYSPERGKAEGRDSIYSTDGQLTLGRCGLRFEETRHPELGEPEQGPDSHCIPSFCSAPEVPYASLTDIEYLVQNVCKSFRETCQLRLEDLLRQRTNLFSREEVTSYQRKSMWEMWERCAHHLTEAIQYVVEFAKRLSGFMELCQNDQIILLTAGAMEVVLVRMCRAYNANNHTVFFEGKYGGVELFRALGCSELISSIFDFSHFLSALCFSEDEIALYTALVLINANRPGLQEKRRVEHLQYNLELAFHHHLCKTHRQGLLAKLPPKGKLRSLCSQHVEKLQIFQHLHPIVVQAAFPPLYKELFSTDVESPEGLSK
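Schneider cells (Drosophila), stable Gal4 DBD–ROR gamma + UAS-luc; 1 hr cmpd preincubation; Cu2+ induction 700 uM final; 20 hr ambient; luminescence.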
VP16 counter – Gal4-VP16 reporter inhibition counter-screen | Potency, µM (doses to about 53.6 µM), without a hit: at the highest dose activity, negative = inhibition, actives largely listed as inhibitors | 310,000 compounds, 3.5% hits | AID 2546 | Drosophila S2 Gal4-VP16 UAS-luciferase, luminescence, 20 h;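 note: Gal4-VP16 expression switched on by copper sulfate through the metallothionein promoter; potency is the fitted concentration of half-maximal effect; nearly all actives have a fitted effect of over 50% in size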
Six1-Eya2 blk – Six1/Eya2 interaction inhibition; Q15475+O00167; AlphaScreen GST-Six1/His-Eya2 binding, biochemical; hits give low values; activity change, % (test concentration not listed); 360,000 compounds, 0.56% hits; AID 651725; in the data active = activity change below about -65%; inconclusive = mostly about -30% to -63%
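GST-Six1 + His-Eya2 (5X stock: 250/500 nM); Tris pH 8.0, 300 mM NaCl, 0.05% BSA, 0.02% Tween 20; GSH donor/Ni acceptor beads; 1 h 37 °C dark; AlphaScreen readout.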
PKM2 activator – PKM2 (human) enzyme activation; Potency, µM (doses to about 57.5 µM), for inactives: at the highest dose activation, hits mostly activators; 260,000 compounds, 0.34% hits; P14618; purified PKM2, Kinase-Glo ATP luminescence, activation; response scale: 0% is enzyme alone, no compound; AID 1631; note: potency is the fitted concentration of half-maximal effect; nearly all actives have a fitted effect of over 55% in size
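Purified hPK-M2 (>95% pure) converted ADP (0.1 mM final) to ATP with 0.5 mM PEP in 50 mM imidazole pH7.2, KCl, MgCl2, Tween 20, BSA; 1 h at room temperature. ATP detected by Kinase-Glo luminescence.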
* = called active by the depositor; [ ] = dose if it differs, or a comment. Unless noted, calls come from the whole dose curve; as a rule, active = well fitted curve in the direction sought with a large enough effect; inconclusive = small, poorly fitted or top-dose-only effect, or another doubt; inactive = no such curve, though single readings can be large; an effect the other way counts as inactive or inconclusive. % is set by controls: 0 for no effect and ±100 for the full control effect.

For COc1ccc(-c2n[nH]c(=S)n2N)c(OC)c1 the results were RORgamma inh -14%, VP16 counter 4%, Six1-Eya2 blk 8 and PKM2 activator 2%.
Cc1cccc(C(=O)NC2CCN(C(=O)NCc3ccccc3)CC2)c1 was read as CtBP-E1A blk 4, RORgamma inh -34%, VP16 counter 9%, Six1-Eya2 blk 1 and PKM2 activator 5%.
Oc1ccc2ccccc2c1CN1CCN(c2ccccc2)CC1 was read as CtBP-E1A blk 6, RORgamma inh 7%, VP16 counter 12%, Six1-Eya2 blk -2 and PKM2 activator -5%.
O=C(COc1ccc2oc(-c3ccccc3)cc(=O)c2c1)Nc1ccccc1 was read as CtBP-E1A blk 5, RORgamma inh 13µM*, VP16 counter inconclusive, Six1-Eya2 blk 4 and PKM2 activator -9%.
Screening Cc1ccccc1C(=O)NNC(=O)C1CC(=O)N(c2ccc3c(c2)OCCO3)C1 (stereo not drawn) returned CtBP-E1A blk -2 and Six1-Eya2 blk 2.
CCCCC(=O)N(Cc1ccc(F)cc1)C1CCS(=O)(=O)C1 (stereo not drawn) was read as RORgamma inh 5%, VP16 counter 0%, Six1-Eya2 blk 0 and PKM2 activator 0%.
`CN(C)c1ccc(C=C2SC(=S)NC2=O)cc1` gave CtBP-E1A blk -13 and Six1-Eya2 blk -25.
For CCCn1c(CC)nc([N+](=O)[O-])c1S(=O)(=O)c1ccccc1 the results were CtBP-E1A blk 4, RORgamma inh 7.9µM*, VP16 counter 18µM*, Six1-Eya2 blk 3 and PKM2 activator -2%.
CCCOc1ccc(C(=O)NC(=S)N2CCN(c3cc4c(cc3F)c(=O)c(C(=O)O)cn4CC)CC2)cc1 was read as CtBP-E1A blk -1, RORgamma inh 1.8µM*, VP16 counter -16% and Six1-Eya2 blk 0.
For CC(NC(=O)CCCn1cc([N+](=O)[O-])cn1)c1ccccc1 (stereo not drawn) the results were CtBP-E1A blk 0, RORgamma inh -4%, VP16 counter -19%, Six1-Eya2 blk 17 and PKM2 activator 0%.
For CCN(CC)S(=O)(=O)c1ccc(C(=O)Nc2nnc(COC)o2)cc1 the results were CtBP-E1A blk -19, RORgamma inh 3.5µM*, VP16 counter 16µM*, Six1-Eya2 blk -16 and PKM2 activator 4%.
Screening CCS(=O)(=O)NCc1ccc2[nH]c3c(c2c1)CCCC3 returned RORgamma inh 13%, VP16 counter 1% and PKM2 activator 6%.
Screening COc1ccccc1C(=O)NNC(=O)C1CCCO1 (stereo not drawn) returned CtBP-E1A blk -2, RORgamma inh 11µM*, VP16 counter 9%, Six1-Eya2 blk 0 and PKM2 activator 0%.
`CCOc1cccc2oc(-c3ccccc3Cl)cc(=O)c12` gave RORgamma inh -41% and VP16 counter inconclusive.
Screening O=C(O)Cc1cn(Cc2ccc(F)cc2)c2ccccc12 returned CtBP-E1A blk -17, RORgamma inh 15%, VP16 counter 4%, Six1-Eya2 blk -10 and PKM2 activator 5%.
CCC(CC)c1nnc(NC(=O)c2ccc3ccccc3n2)s1 was read as CtBP-E1A blk -7, RORgamma inh 3.5µM*, VP16 counter 10µM*, Six1-Eya2 blk 0 and PKM2 activator -1%.
CCc1ccccc1N(CC(=O)NCCc1ccccc1)C(=O)CCC(=O)Nc1ccccn1 was read as CtBP-E1A blk 0, RORgamma inh inconclusive, VP16 counter -5%, Six1-Eya2 blk -16 and PKM2 activator 3%.
For CN(C(=O)COC(=O)CNC(=O)c1ccccc1F)C1CCCCC1 the results were CtBP-E1A blk 13 and Six1-Eya2 blk 12.
`Nc1ccc(C(=O)Nc2ccccc2C(=O)O)cc1` gave CtBP-E1A blk inconclusive, RORgamma inh -8%, VP16 counter inconclusive, Six1-Eya2 blk -26 and PKM2 activator -45%.
CCCc1ccc(-c2ccc(F)c(N)c2)nc1 was read as CtBP-E1A blk 3, RORgamma inh 4.5µM*, VP16 counter inconclusive, Six1-Eya2 blk 1 and PKM2 activator -33%.
Screening C=CCN1C(=O)C(=O)N(CC(=O)NCC(=O)Nc2ccc(F)c(F)c2F)C1=O returned Six1-Eya2 blk 8.
`Cc1ccc(NC(=S)NCc2cccs2)cc1` gave CtBP-E1A blk -1, RORgamma inh 11µM*, VP16 counter inconclusive, Six1-Eya2 blk 3 and PKM2 activator -3%.
Screening Cc1nn(-c2ccccc2)c(Cl)c1CN(C(=O)CCl)c1cccc2ccccc12 returned CtBP-E1A blk 7, RORgamma inh 14µM*, VP16 counter inconclusive, Six1-Eya2 blk -9 and PKM2 activator 0%.
Screening NC(=S)NNc1cccc2cccnc12 returned CtBP-E1A blk -92*, RORgamma inh -28%, VP16 counter -12%, Six1-Eya2 blk -92* and PKM2 activator 2%.
Screening O=C(OCn1ncc(Cl)c(Cl)c1=O)c1ccc(C(F)(F)F)cc1 returned CtBP-E1A blk 5, RORgamma inh inconclusive, VP16 counter 7.1µM*, Six1-Eya2 blk -1 and PKM2 activator 0%.
For Cc1cccc(C(=O)Nc2ccc(NC(=O)CN3CCOCC3)cc2)c1 the results were CtBP-E1A blk -2, RORgamma inh 4%, VP16 counter 6%, Six1-Eya2 blk -4 and PKM2 activator 2%.
Screening COc1ccc2c(c1)nc(-c1cccc(Br)c1)c(=O)n2C(c1ccccn1)c1nc2ccccc2[nH]1 (stereo not drawn) returned CtBP-E1A blk -2 and Six1-Eya2 blk -2.
For Cc1cccc(C(=O)Nc2nnc(-c3cccnc3)o2)c1 the results were CtBP-E1A blk -1, RORgamma inh 0.71µM*, VP16 counter 1.3µM*, Six1-Eya2 blk -27 and PKM2 activator -8%.
`CCn1c(SCc2ccc(Cl)cc2)nc2nc3c(cc2c1=O)CCCC3` gave CtBP-E1A blk 1, RORgamma inh 13µM*, VP16 counter inconclusive, Six1-Eya2 blk 4 and PKM2 activator -16%.
[O-][n+]1onc2c1CCc1c-2nn(-c2ccccc2Cl)[n+]1[O-] was read as CtBP-E1A blk 1, RORgamma inh 6.3µM*, VP16 counter 3.2µM*, Six1-Eya2 blk -2 and PKM2 activator -15%.
For CN(C)c1ccc(-c2nccc(NCc3ccccc3)n2)cc1 the results were RORgamma inh -7% and VP16 counter -10%.
